Shown are actives, neighbours in structure and some others; about 7.4% of the full set was active somewhere.
NPC1 promoter act: activators of NPC1 promoter. Potency, µM (highest dose often 9.22 µM), inactives show top-dose activation, hits mostly activators. AID 485313. Huh7 NPC1 promoter luciferase reporter, 24 h. 2.4% of 320,000 active; also: % of control where 0% means no effect; nearly all actives have a fitted effect of over 60% in size
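In 1536-well qHTS, Huh7 cells harboring an NPC1 promoter–luciferase construct received compound for 24 h; activation was quantified by luminescence following luciferase reagent addition.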
Rab9 prom act: activators of Rab9 promoter | Huh7 Rab9 promoter-luciferase reporter, luminescence, 24 h | Potency, µM (top dose mostly 9.22 µM), for inactives: at the highest dose activation, negative = inhibition, hits mostly activators | 2.8% of 320,000 active | AID 485297; also: % of control where 0% means no effect; nearly all actives have a fitted effect of over 60% in size
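Luminescence from Amplite-detected luciferase (10 minutes, ambient) reports Rab9 promoter activation. Before that, stable Rab9-luciferase Huh7 cells (1500/well, reduced-serum OP-MEM I plus 10% FBS) were exposed to compound for 24 hours at 37C.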
ELG1 genotox: induces genotoxicity in HEK293T cells with luciferase-tagged ELG1. 1.3% of 330,000 active. AID 504466. Potency, µM (highest dose often 46 µM), for the others: at the highest dose activity change, positive = activation, most hits filed as activators. HEK293T ELG1-luciferase reporter, luminescence, 16 h; also: % of control where 0% means no effect; nearly all actives have a fitted effect of over 60% in size
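After overnight (16 hr) compound treatment at 37 °C, ELG1-luciferase HEK293T cells were lysed with ONE-Glo; luminescence quantified 30 min later at room temperature.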
FLuc counter: inhibits or activates purified firefly luciferase, miR-21 counter-screen; 6.9% of 360,000 active; Potency, µM (highest dose often 57.5 µM), inactives show at the top dose activity change, negative = inhibition, usual class: inhibitors; purified FLuc, Km substrates, luminescence inhibition; P08659; AID 588342;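 also: plate controls were vehicle for no effect and reference inhibitor for full effect; nearly all actives have a fitted effect of over 55% in size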
Target sequence (P08659 whole entry, looked up): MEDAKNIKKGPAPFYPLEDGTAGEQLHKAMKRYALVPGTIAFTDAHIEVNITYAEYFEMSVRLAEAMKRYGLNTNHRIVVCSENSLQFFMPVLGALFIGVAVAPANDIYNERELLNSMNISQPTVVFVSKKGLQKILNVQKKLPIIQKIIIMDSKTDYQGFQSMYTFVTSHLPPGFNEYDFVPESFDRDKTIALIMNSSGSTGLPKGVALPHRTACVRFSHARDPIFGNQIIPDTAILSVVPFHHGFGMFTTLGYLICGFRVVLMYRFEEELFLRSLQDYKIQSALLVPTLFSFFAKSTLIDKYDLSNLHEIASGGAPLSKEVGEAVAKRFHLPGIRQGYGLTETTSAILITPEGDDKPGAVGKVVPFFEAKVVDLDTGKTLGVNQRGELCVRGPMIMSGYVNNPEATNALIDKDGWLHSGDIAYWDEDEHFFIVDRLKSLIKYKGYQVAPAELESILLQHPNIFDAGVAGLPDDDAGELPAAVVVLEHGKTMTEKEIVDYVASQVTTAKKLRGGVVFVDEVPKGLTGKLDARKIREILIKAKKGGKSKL
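Purified P. pyralis luciferase, 10 nM final, with Km-level 10 uM D-luciferin and 10 uM ATP in 50 mM Tris acetate pH 7.5, 10 mM Mg acetate, 0.01% Tween-20, 0.05% BSA; 6-point qHTS titration about 60 µM downward; luminescence read.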
SMN2 splice up: increases expression of the SMN2 splice variant | AID 1458 | Potency, µM (titrated, usually from 46.1 µM), without a hit: at the highest dose activity change, positive = activation, usual class: activators | HEK293 SMN2-luciferase splicing reporter, luminescence, 30-36 h | 2.8% of 210,000 active; also: % of control where 0% means no effect; nearly all actives have a fitted effect of over 55% in size
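HEK293 cells carry an SMN2 […]–luciferase reporter in which exon 7 inclusion puts luciferase in frame. Cells were plated 10-12 h before compound addition, then incubated 30-36 h at 37C. ONE-Glo luminescence was read; sodium butyrate at 4.5 mM final served as control.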
KinaseGlo FLuc: Kinase-Glo luciferase inhibition (counter-screen); Q27757; Kinase-Glo luciferase, ATP luminescence, 8 min; Potency, µM (titrated, usually from 38.3 µM), for inactives: at the highest dose activity change, negative = inhibition, usual class: inhibitors; 0.28% of 200,000 active; AID 1379; also: % is scaled to controls: 0 for no effect and ±100 for the full control effect; nearly all actives have a fitted effect of over 60% in size
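Substrate mix (final 50 mM imidazole pH 7.2, 50 mM KCl, 7 mM MgCl2, 10 uM ATP, 0.01% Tween 20, 0.05% BSA) plus pin-tool compound, then Kinase-Glo detection mix; 8 min ambient, luminescence read.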
* = called active by the depositor; ? = inconclusive; / = no result shown; [ ] = another dose, or the depositor's remark. Calls follow the shape of the dose curve; as a rule, active = well fitted curve in the direction sought with a large enough effect; inconclusive = small, poorly fitted or top-dose-only effect, or another doubt; inactive = no such curve, though single readings can be large; an effect the other way counts as inactive or inconclusive. Potency is read from the fitted curve at half-maximal effect.

SMILES	NPC1 promoter act	Rab9 prom act	ELG1 genotox	FLuc counter	SMN2 splice up	KinaseGlo FLuc
Cc1cc(C)cc(N2CCn3c2nc2c3c(=O)n(CCc3ccccc3)c(=O)n2C)c1	/	/	/	2%	/	/
CN(C)/C=C/C(=O)c1ccc(F)cc1	-3%	11%	0%	-8%	-12%	-3%
COC(=O)c1ccc(CSC2=NCCS2)cc1	?	?	?	?	18µM*	3%
Cc1nnc(NC(=O)CSc2nc3ccccc3o2)s1	0%	0%	-4%	-1%	1%	-3%
O=S(=O)(O)n1ccnc1 (tested in a mixture with another compound)	/	/	/	/	-17%[9.22 µM]	0%[7.66 µM]
COc1ccc(CCC(=O)NC2CC(=O)N(c3ccc(C)c(C)c3)C2)cc1 (stereo not given)	/	/	/	4%	/	/
Cc1ccc(S(=O)(=O)n2nc(C)c(S(=O)(=O)N3CCC(C)CC3)c2C)cc1	/	/	/	0%	/	/
CN(C)CCN1C(=O)CC[C@]2(C)C1=CC[C@@H]1[C@@H]2CC[C@]2(C)[C@H]1CC[C@]2(C)O	/	/	/	/	2%[9.22 µM]	-4%[7.66 µM]
O=C(Nc1cccc(F)c1)Nc1cnccn1	6%	23%	2%	-9%	/	/
O=C(CCNC(=O)c1ccccc1Cl)Nc1nc(-c2ccccc2Cl)cs1	8%	1%	14%	17µM*	3%	1%
Cc1ccc(NC(=O)/C(C#N)=C/c2cc(C)n(-c3ccc(F)cc3)c2C)cc1C	/	/	/	-2%	17%	/
O=C(Cn1c(=O)oc2cc(S(=O)(=O)NC3CCCC3)ccc21)Nc1ccc(F)c(F)c1	/	/	/	1%	16%	/
CCc1ccccc1NC(=O)CN(c1ccccc1)S(=O)(=O)c1ccsc1C(=O)OC	/	/	/	-5%	/	/
O=C(O)c1ccccc1C(=O)c1ccc(-c2ccccc2)cc1	13%	1%[1.84 µM]	5%	21µM*	/	/
CCOc1ccc(CNC(=O)CN2N=C(c3ccccc3)CCC2=O)cc1OC	/	/	/	0%	/	/
COc1ccc(-c2nn(-c3ccccc3)cc2C(N)=O)cc1OC	9%	2%	2%	17µM*	/	/
Cc1ccc(-c2nnn(CC(=O)N(c3ccccc3)C(C(=O)NC3CCCC3)c3ccncc3)n2)o1 (stereo not given)	-3%	-1%	21%	4%	/	/
CNC(=O)c1c(NC(=O)c2nc3ccccc3s2)sc2c1CCC2	?	2µM*	4.6µM*	5.4µM*	13µM*	-3%
CCOC(=O)c1ccc(N=NN(C)C)cc1	?	?	?	19µM*	/	/
CCOC(=O)c1sc(NC(=S)NC(=O)c2ccco2)nc1C	17%	19%	11%	?	?	-2%
O=C(CCNC(=O)c1ccccc1Cl)Nc1nc(-c2ccc(F)cc2)cs1	-1%	2%	-2%	-17%	/	/
CCOc1cc2sc(N3CCC(C(=O)Nc4ccc(C)cc4C)CC3)nc2cc1Br	/	/	/	15µM*	?	/
CC1(C)[C@@H]2CC[C@]1(CC(=O)O)[C@H](Cl)C2	/	/	/	/	13%[9.22 µM]	-1%[7.66 µM]
N#Cc1cccc(NC(=O)N2CC3(CCN(C(=O)c4ccco4)CC3)C2)c1	/	/	/	/	3%	-12%
CS(=O)(=O)c1cccc(C(=O)Nc2ccc3c(c2)OCCCO3)c1	?	3.5µM*	?	15µM*	/	/
SMILES	NPC1 promoter act	Rab9 prom act	ELG1 genotox	FLuc counter	SMN2 splice up	KinaseGlo FLuc
COc1ccc(Nc2nc(C)c3ccccc3n2)cc1	?	2.5µM*	?	-5%[2.3 µM]	35µM*	-3%
COc1cc(NS(=O)(=O)c2cnc(N)nc2)cc(OC)c1	/	/	/	3%	/	/
O=C(NC(=S)Nc1cccc2[nH]ncc12)c1ccccc1	3.2µM*	2.5µM*	-4%	?	?	-4%
Cc1cccc(-n2nnnc2SCc2csc(-c3ccccc3)n2)c1	-7%	-2%	-3%	5%	-38%	4%
COc1ccc(/C=N\NC(=O)c2ccc(-c3ccccc3)cc2)c(OC)c1OC	-1%	-4%	6%	1%	/	/
O=C(CCSc1ccc(Cl)cc1)c1ccco1	-2%	-2%[1.84 µM]	-9%	21µM*	/	/
O=C(c1cnn(C(=O)c2ccccc2F)c1)c1ccccc1O	-2%	-4%	1%	?	/	/
Cn1cccc1C(=O)N1CCC2(CC1)CCN(c1cccc(-c3ccccc3)c1)CC2	/	/	/	/	-53%	-7%
Cc1ccc(C(=O)/C=C/Nc2cccc([N+](=O)[O-])c2)o1	?	3.2µM*	?	5.4µM*	14µM*	-6%
COc1ccc2nc(N3CCCC3)c(C#N)cc2c1	21%	26%	?	11µM*	-22%	-1%
O=C(c1cnn(-c2nc3ccccc3s2)c1)c1ccccc1O	3.5µM*	?	?	3µM*	51%	-8%
CC(C)CNc1nc(N)[nH]c(=O)c1NC=O	/	/	/	/	-3%[9.22 µM]	-1%[7.66 µM]
Cc1ccc(C(=O)COC(=O)c2cc(Cl)nc3ccccc23)cc1C	-6%	-7%	0%	15µM*	-6%	-3%
Cc1ccc(NC(=O)CSc2ncc(S(=O)(=O)c3ccc(C(C)C)cc3)c(=O)[nH]2)cc1C	/	/	/	?	-3%	/
O=C(Nc1ccc2oc(-c3cccc4ccccc34)nc2c1)c1ncn[nH]1	?	2.8µM*	?	?	?	-6%
O=C(Nc1nnc(-c2ccc(Br)cc2)o1)c1cccc(N2C(=O)CCC2=O)c1	1%	0%	2%	12µM*	/	/
O=C(/C=C/c1ccccc1)Nn1cnnc1	0%	4%	4%	?	15%	-3%
CC(C)(C)c1ccc(C(=O)NNC(=O)Cc2cccc3ccccc23)cc1	0%	1%	-22%	15µM*	17%	-9%
Brc1ccccc1-c1nc2c3ccccc3ncn2n1	?	3.2µM*	13%	?	/	/
COc1ccc(/C=C/C(=O)c2ccccc2O)cc1	19%	24%	16µM*	0.27µM*	/	?
Cc1nc2ccccc2c2nc3ccccc3n12	7%	3%[1.84 µM]	?	?	4%	2%
O=C(CN1C(=O)NC2(CCOc3ccccc32)C1=O)c1ccc(Cl)s1 (stereo not given)	0%	-7%	-1%	/	/	/
Fc1ccccc1NC(=S)N/N=C/c1ccccc1Br	?	3.2µM*	4.5µM*	13µM*	11µM*	-3%
O=C1CC(c2ccccc2)Sc2nc3ccccc3n21 (stereo not given)	-1%	10%	?	4.8µM*	?	-3%
CC(C)(C)c1nc2scc(-c3ccc(Cl)cc3)c2c(=O)o1	-1%	-1%	-4%	1%	19%	-6%
O=C(OCC(=O)C12CC3CC(CC(C3)C1)C2)c1cccnc1Cl	-5%	-1%	0%	17µM*	-4%	-2%

Screening data: PubChem BioAssay, National Center for Advancing Translational Sciences (NCATS)
